These results are taken from PubChem BioAssay AID624300 (Southern Research Specialized Biocontainment Screening …, 2012).

In all, about 2,400 compounds went through this assay and about 360 (15%) were called active. These entries were drawn from the full list. Potency and affinity values are given separately. A number with no mark means an inactive call.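 How the source made its calls: active means viability falls under 70% at one or more tested concentrations, taken as toxicity; inactive means viability stays over 70% at every dose.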

As a reminder, the viability is a read-out of living cells in per cent, often relative to untreated cells.

A short description of the experiment: viability loss in HeLa cells – cytotoxicity control for MgcRacGAP inhibitor project, dose response (AID 624300).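 Further: 100% = median of untreated control wells on the same plate.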 Particulars: CellTiter-Glo luminescence, 24 h; series mostly up to 100 µM; viability: at the top concentration.
`C=CCn1c(SCC(=O)c2ccc(O)c(O)c2)nnc1-c1cccc(Cl)c1`: the “viability” value is 101%. For the molecule `O=C(CN1C(=O)c2ccccc2S1(=O)=O)c1ccc(O)c(O)c1`, the “viability” value is 95.9%.

For `CC1Cc2ccccc2N1C(=O)CNCCCN(C)C` (centres undefined), the “viability” value was 110%. Take `CN(C)C(=S)N=c1ssc(=S)n1Cc1ccccc1`: the “viability” value is 118%. Take `COc1ccc(NC2CCCN(C(=O)c3csc(C)n3)C2)cc1` (centres undefined): the “viability” value was 112%. As for `C#CCOCCOCCOCCNc1nc(N2CCN(C(=O)[C@H](CCCCN)n3cc(CN)nn3)CC2)nc(N2CCN(C(=O)[C@H](CCCCN)n3cc(CN)nn3)CC2)n1`, the “viability” value is 101%.

As to `C#CCOCCOCCOCCNc1nc(N2CCN(C(=O)[C@H](CCCCN)n3cc(CN)nn3)CC2)nc(N2CCN(C(=O)[C@H](CCC(=O)O)n3cc([C@@H](N)CCCCN)nn3)CC2)n1`, the “viability” value was 108%. In the case of `Cc1ccc(CCNc2ccc3ccccc3c2)cn1` it was 93.3%; in that of `COc1cc(/C=C/CN2CCN(CCC(C)C)C(CCO)C2)ccc1O` (centres undefined), 104%.

In the case of `Nc1ccccc1Sc1ccc(C(=O)c2ccccc2C(=O)O)cc1[N+](=O)[O-]`, the “viability” value was 94%. In the case of `COc1ccc(NC2CCCN(C(=O)CCc3cn[nH]c3)C2)cc1` (centres undefined) it was 106%; in that of `COc1cccc(C(=O)Nc2cc3c(cc2N2CCCC2)n(C)c(=O)n3C)c1`, 85.1%; in that of `CCn1c(=O)n(CC)c2cc(N3CCCC3)c(NC(=O)c3ccccc3)cc21`, 93.1%. Regarding `CN=Cc1cc(-c2ccccc2)sc1O`, the “viability” value is 95.9%. In the case of `COc1cc(/C=N/NC(=O)C(C)Nc2n[nH]c(=O)[nH]c2=O)ccc1O` (centres undefined) it was 96.5%; in that of `COc1ccc(CN2CCN(c3ccccn3)CC2)c(OC)c1C`, 94%; in that of `COc1ccccc1OCC#CCn1ccnc1`, 94.7%.

Consider `COc1cc(C2C(=O)c3ccccc3C2=O)ccc1O`, for which the “viability” value is 102%. As to `COc1cc(/C=N/N2C(=O)c3ccccc3C2=O)ccc1O`, the “viability” value is 92.9%. In the case of `Oc1ccc(/C=N/NC(=S)NCCN2CCOCC2)c(O)c1` it was 91.6%; in that of `Clc1ccc(CNc2ccc(N3CCN(Cc4ccccc4)CC3)cc2)cc1`, 87.6%; in that of `CC(=O)N1CCN(c2ccc(NCc3ccc(F)cc3)cc2)CC1`, 97.8%. In the case of `CSCCOC(=O)C1=C(C)Nc2ccc(C)cc2S1` it was 111%. Regarding `COc1cc(/C=N/n2c(-c3cc(C)[nH]n3)n[nH]c2=S)cc(OC)c1O`, the “viability” value is 104%. On to `COc1cc(OC)c2cc[nH]c2c1`, for which the “viability” value was 99.2%. As for `C[n+]1c(-c2ccccc2)cc2c(=Cc3ccc([N+](=O)[O-])cc3)c3ccccc3n21`, the “viability” value is 88.6%. In the case of `COc1cc(C=C2C(=O)c3ccccc3C2=O)cc(OC)c1OC` it was 97.8%; in that of `CCOC(=O)c1sc(=S)[nH]c1C`, 95.2%; in that of `c1cc(CNc2ccc3c(c2)OCO3)ccn1`, 96.6%.

As to `COc1cccc(CN2CCN(Cc3cccc(Oc4ccccc4)c3)CC2)c1OC`, the “viability” value is 83.3%. Consider `CC1(C)CC(=O)C(C(C2=C(O)CC(C)(C)CC2=O)c2cccs2)C(=O)C1` (centres undefined), for which the “viability” value is 100%.

As for `COc1ccccc1NS(=O)(=O)c1cc(N)ccc1N1CCCC1`, the “viability” value was 89.7%. Regarding `Cc1sc2ncnc(N/N=C/c3ccc(O)cc3)c2c1C`, the “viability” value was 95.2%. As for `COc1ccc(/C=N/Nc2ccccn2)cc1O`, the “viability” value was 90.9%. Take `COc1cc(/C=C/C(=O)OCC(=O)Nc2ccc(S(=O)(=O)N3CCCC3)cc2)ccc1O`: the “viability” value was 94.6%. As to `CNC(=S)N/N=C/c1ccc(N2CCOCC2)s1`, the “viability” value is 87.5%. In the case of `NC(=O)N/N=C/c1ccc(N2CCOCC2)s1` it was 92.3%; in that of `COc1cc(/C=N/n2cnnc2)ccc1OC(=O)c1ccncc1`, 106%; in that of `CSc1nc(=S)c2[nH]c(=S)[nH]c2[nH]1`, 101%.

Take `CCCCn1c(C)cc2cc(O)ccc21`: the “viability” value is 101%. `COc1ccc(N2CCN(C(=O)c3ccccc3N(C)S(=O)(=O)c3ccccc3)CC2)cc1`: the “viability” value was 97.8%. Take `COc1cc(CNCc2cc(OC)c(OC)c(OC)c2)cc(OC)c1`: the “viability” value was 96.5%. In the case of `COc1cc2c(cc1NCc1ccc3c(c1)OCO3)oc1ccccc12` it was 81%. Regarding `CCc1cc(/C(Cc2cscn2)=N\O)c(O)cc1O`, the “viability” value is 95.1%. In the case of `CCN(CC)c1ccc(NC(=O)COC(=O)CCc2cc(OC)c(OC)c(OC)c2)cc1`, the “viability” value was 104%. Regarding `O=C(CN1CCN(C/C=C/c2ccccc2)CC1)Nc1ccccc1C(=O)NC1CC1`, the “viability” value was 95.7%. In the case of `CCn1c2ccccc2c2cc(NC(=O)CNC)ccc21` it was 101%; in that of `CCn1c2ccccc2c2cc(N)ccc21`, 91.2%.

Consider `COc1ccccc1CNCC(=O)NCc1ccc(C)cc1`, for which the “viability” value is 99.6%. As to `COc1cc(CNCc2ccccc2C(F)(F)F)cc(OC)c1`, the “viability” value was 96.3%. Take `COc1ccc(/C=N\NC(=O)c2ccc(=O)[nH]n2)cc1O`: the “viability” value is 106%. In the case of `O=C(c1cccc(F)c1)N1CCN(C2CCCCC2)CC1` it was 103%; in that of `CN(C)CCCNc1ncnc2sc(-c3ccccc3)cc12`, 91.6%. As for `Cc1cc(C)c(OCCCCN2CCC(C)CC2)c(Br)c1`, the “viability” value is 89.6%. Turning to `O=C(CN1CCN(c2ccc(O)cc2)CC1)NC(=O)NCc1ccco1`, the “viability” value was 98.2%. Regarding `COc1cc(/C=N\NC(=O)CNC(=O)C2COc3ccccc3O2)ccc1O` (centres undefined), the “viability” value was 109%.

Regarding `Oc1ccc(C2=Nn3c(nnc3-c3ccco3)SC2)cc1O`, the “viability” value was 85.5%.

As for `CCN(CC)c1ccc(NC(=O)COC(=O)CCC(=O)c2cccs2)cc1`, the “viability” value is 106%. Take `O=C(Cc1coc2cc(O)ccc12)NNC(=O)c1cccs1`: the “viability” value was 108%. Regarding `CN(C)c1ccc(C(=O)NC2(N3CCC3=O)CCCC2)cc1`, the “viability” value is 94%. Regarding `Cc1ccn2c(NC3CCCC3)c(-c3ccncc3)nc2c1`, the “viability” value was 84.7%.

On to `Cc1ccc(Nc2c(-c3ccco3)nc3ccccn23)cc1`, for which the “viability” value is 96.7%. As for `O=CNc1ccc2c(c1)Cc1cccc(NC=O)c1-2`, the “viability” value was 84.9%. As to `O=C(CNCc1ccco1)Nc1ccc(Oc2ccccc2)cc1`, the “viability” value was 89.1%. In the case of `Cc1ccccc1OCCn1c(=S)[nH]c2c(N)ncnc21` it was 104%; in that of `CC1CC(C)CN(CC(=O)NC(c2ccccc2)c2ccccc2)C1` (centres undefined), 88.4%. For the molecule `Cc1c(-c2ccccc2)sc(N)c1C(=O)N1CCOCC1`, the “viability” value is 103%. `CCN(CC)c1ccc(NC(=O)C2=CC=CN3CCS(=O)(=O)N=C23)cc1`: the “viability” value is 109%. In the case of `CCOC(=O)C1=C(O)/C(=C\c2ccc(O)c(OCC)c2)N=C1C` it was 99.8%; in that of `CCOc1cc(/C=C2\N=C3CCCCCN3C2=O)ccc1O`, 101%. On to `COc1ccccc1N1CCN(CC(=O)NCC2CCCO2)CC1` (centres undefined), for which the “viability” value is 102%. As to `Cc1cc(C)nc(SCC(=O)c2ccc(O)c(O)c2)n1`, the “viability” value was 88.8%. On to `O=C(CSc1nnnn1-c1ccc(F)cc1)c1ccc(O)c(O)c1`, for which the “viability” value was 105%. As for `COc1cc(/C=N/NC(=O)c2ccc(N3CCCC3=O)cc2)ccc1O`, the “viability” value was 112%. Consider `COc1cccc2cc(C(=O)Oc3ccc(NC(C)=O)cc3)c(=O)oc12`, for which the “viability” value is 109%. As to `Cc1ccc(C)c(OCC(O)CN2CCC(C)CC2)c1C` (centres undefined), the “viability” value was 93.9%. With `O=S(=O)(c1ccc2ccccc2c1)N1CCN(c2ccc(O)cc2)CC1`, the “viability” value is 109%. Regarding `Cc1ccc(S(=O)(=O)N2CCN(C(=O)CN3CCN(c4ccc(O)cc4)CC3)CC2)cc1`, the “viability” value is 107%. Turning to `COc1cc(C(=O)N/N=C/c2cn(Cc3ccccc3)c3ccccc23)ccc1O`, the “viability” value was 102%.

As to `O=C1CCCC(O)=C1C=Nc1ccc(O)cc1`, the “viability” value is 98%. Regarding `COc1cc(/C=N/N=C2\CC3CCC2(C)C3(C)C)ccc1O` (centres undefined), the “viability” value was 96.9%. For the molecule `O=C(C[n+]1ccccc1)N/N=C/c1ccc(O)cc1`, the “viability” value was 98.7%. For the molecule `CCN(CC)c1ccc(/C=N/NC(=O)c2cc3ccccc3[nH]2)cc1`, the “viability” value is 100%.

Turning to `COc1ccc(C)cc1NC(=O)C(NCC(O)c1ccccc1)c1ccccc1` (centres undefined), the “viability” value was 90.1%.

With `CC(=O)N1CCN(c2ccc(NCc3ccccc3)cc2)CC1`, the “viability” value is 100%.

Take `CCc1nc(Nc2ccc(N3CCN(C(C)=O)CC3)cc2)c2oc3ccccc3c2n1`: the “viability” value is 102%. As to `COc1cc(/C=C/C(=O)OCC(=O)c2ccc(OC(F)F)cc2)ccc1O`, the “viability” value was 94.6%. Turning to `CCN(CC)c1ccc(NC(=O)c2ccc3c(c2)OCO3)cc1`, the “viability” value is 102%. For the molecule `CCN(CC)c1ccc(NC(=O)c2ccc(S(=O)(=O)N3CCOCC3)cc2)cc1`, the “viability” value is 95.2%.

Turning to `C/C=C(\C)CN1CCN(c2ccc(C)cc2)CC1`, the “viability” value is 95.2%. As to `CN1C=CC=C/C1=C(\C#N)c1nc2ccccc2[nH]1`, the “viability” value is 102%. Turning to `COc1cc(/C=C(\C#N)C(=O)c2c[nH]c3ccccc23)cc(OC)c1O`, the “viability” value was 98.6%. Take `N#C/C(=C\c1ccc(N2CCOCC2)o1)c1nc2ccccc2[nH]1`: the “viability” value was 94.4%. As for `COc1cc(/C=C(\C#N)C(=O)Nc2ccc3c(c2)OCCO3)ccc1O`, the “viability” value was 110%. For `N#C/C(=C/c1ccc(N2CCOCC2)o1)c1nc2ccccc2[nH]1`, the “viability” value was 98.4%. For the molecule `COc1ccccc1N1CCN(/N=C/c2cc(OC)c(O)c(OC)c2)CC1`, the “viability” value was 98.3%. In the case of `COc1ccc(CN2CCN(Cc3ccccc3F)CC2)cc1OC`, the “viability” value was 94%.

For `CN(c1ccccc1)S(=O)(=O)c1cccc(C(=O)NCCc2ccc(O)c(O)c2)c1`, the “viability” value is 93.7%. Consider `COc1cccc(OC)c1C(=O)N1CCN(Cc2ccc3c(c2)OCO3)CC1`, for which the “viability” value was 96.2%. `COc1cc(/C=C/C(=O)OCC(=O)N(C)Cc2ccccc2)ccc1O`: the “viability” value was 90%. Consider `Cc1ccc(C2=NN=C(NC(=O)CSc3nncn3C)SC2)cc1`, for which the “viability” value is 86.7%. For the molecule `COc1cc(/C=N/NC(=O)CC2C(=O)NN=C2C)ccc1O` (centres undefined), the “viability” value is 98.4%. Take `CCN(CC)c1ccc(NC(=O)CN2C(=O)NC3(CCc4ccccc43)C2=O)cc1` (centres undefined): the “viability” value is 108%.

Take `Nc1ccc(C(=O)c2ccc3c(c2)OCCO3)cc1N`: the “viability” value is 105%. In the case of `COc1cc(-c2nc3ccccc3s2)ccc1O` it was 92.2%; in that of `Cc1ccc(S(=O)(=O)Nc2nsc(N)n2)cc1`, 99.2%; in that of `Oc1ccc(Cc2ccccc2Cl)c(O)c1`, 89%. Take `CCOc1cc(/C=N/NC(=O)C(C)Sc2ccccn2)ccc1O` (centres undefined): the “viability” value is 114%. As to `COc1cc(/C=N\Nc2cc(=O)n(C)c(=O)n2C)ccc1O`, the “viability” value is 93%. For `COc1cc(/C=C/C(=O)OCC(=O)N(CC(C)C)c2c(N)n(Cc3ccccc3)c(=O)[nH]c2=O)ccc1O`, the “viability” value is 83.7%. In the case of `COc1ccc(Nc2ccccc2)c(C)c1` it was 93%; in that of `O=[N+]([O-])c1cc([N+](=O)[O-])c2nonc2c1Nc1ccccc1O`, 91.2%; in that of `Cc1cc(C)c(C)c(S(=O)(=O)N2CCN(c3ccc(O)cc3)CC2)c1C`, 111%. With `CCOc1cc(/C=N\NC(=O)c2c(C)nc3ccccn23)ccc1O`, the “viability” value is 97.5%.
